In the supplement of paper PMC6992640:
± gives the standard deviation of the averaged measurements.

How the values were obtained:
Assay in all cases: cell viability (% of vehicle); higher = less cytotoxic
Settings in all cases: 10 µM; 72 h
[1] = system: HCI01 (cells of a triple-negative basal-like breast cancer xenograft)
[2] = system: HCI03 (cells of an ER-positive luminal breast cancer xenograft)
[3] = system: HCI09 (cells of a triple-negative luminal androgen receptor type breast cancer xenograft)
[4] = system: HCI11 (cells of an ER-positive luminal breast cancer xenograft)
[5] = system: HCI13 (cells of an ER-positive luminal breast cancer xenograft)
[6] = system: HCI16 (cells of a triple-negative basal-like breast cancer xenograft)
[7] = system: UCD52 (cells of a triple-negative basal-like breast cancer xenograft)
[8] = system: WHIM2 (cells of a triple-negative basal-like breast cancer xenograft)
[9] = system: WHIM30 (cells of a triple-negative basal-like breast cancer xenograft)
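Note: PDX cells carrying CMV promoter-driven luciferase, viability read as total photon flux per second by IVIS imaging following D-luciferin, vehicle control 0.1% DMSO.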

| SMILES | cell viability [1] | cell viability [2] | cell viability [3] | cell viability [4] | cell viability [5] | cell viability [6] | cell viability [7] | cell viability [8] | cell viability [9] |
| --- | --- | --- | --- | --- | --- | --- | --- | --- | --- |
| Cc1c(O)cccc1C(=O)NC(CSc1ccccc1)C(O)CN1CC2CCCCC2CC1C(=O)NC(C)(C)C (stereo unspecified) [Nelfinavir] | 117 ± 39 | 93.4 | 52.9 ± 40 | 97.2 | 89.3 ± 0.59 | 101 | 68.7 ± 4 | 89.2 ± 16 | 61.5 ± 6.5 |
| CCC(C)n1ncn(-c2ccc(N3CCN(c4ccc(OCC5COC(Cn6cncn6)(c6ccc(Cl)cc6Cl)O5)cc4)CC3)cc2)c1=O (stereo unspecified) [Itraconazole] | 93.5 ± 38 | 81.2 | 56.7 ± 1.2 | 78.5 | 84.3 ± 4.1 | 129 | 68.6 ± 12 | 131 ± 17 | 94.7 ± 1.1 |
| O=C(O)c1cccnc1 [Nicotinic Acid] | 97.2 ± 15 | 119 | 100 ± 20 | 87.3 | 112 ± 18 | 98.5 | 92.8 ± 2.8 | 84.3 ± 10 | 143.6 ± 0.45 |
| COc1ccc(C2Sc3ccccc3N(CCN(C)C)C(=O)C2OC(C)=O)cc1.Cl (stereo unspecified) [Diltiazem HCl] | 81.5 ± 45 | 123 | 85.4 ± 4 | 88.9 | 95.5 ± 7.5 | 108 | 72.3 ± 5.6 | 93 ± 22 | 131 ± 15 |
| CCCC(=O)[O-].[Na+] [Sodium butyrate] | 99.3 ± 20 | 85.5 | 89.8 ± 3.3 | 92.5 | 47.1 ± 5.4 | 91.9 | 73.7 ± 6.9 | 83.5 ± 18 | 119 ± 11 |
| COc1ccc2c(c1)c(CC(=O)O)c(C)n2C(=O)c1ccc(Cl)cc1 [Indomethacin] | 106 ± 20 | 88.7 | 96.7 ± 1.1 | 79.2 | 105 ± 4.9 | 92 | 72.4 ± 13 | 92.1 ± 4.3 | 93 ± 5.3 |
| Cc1cc(Nc2cc(N3CCN(C)CC3)nc(Sc3ccc(NC(=O)C4CC4)cc3)n2)n[nH]1 [VX-680 (MK-0457,Tozasertib)] | 122 ± 11 | 84.3 | 70 ± 21 | 133 | 81.5 ± 1.7 | 111 | 66.5 ± 10 | 67.6 ± 2.1 | 142 ± 14 |
| CCCC(CCC)C(=O)O [Valproic acid] | 102 ± 13 | 121 | 133 ± 28 | 103 | 143 ± 3.3 | 106 | 95.8 ± 6.9 | 95.6 ± 7.5 | 83.36 ± 0.16 |
| CC(=O)N(CC(O)CO)c1c(I)c(C(=O)NCC(O)CO)c(I)c(C(=O)NCC(O)CO)c1I (stereo unspecified) [Iohexol] | 117 ± 33 | 116 | 96.5 ± 2.9 | 83.2 | 133 ± 9.7 | 122 | 101 ± 6.7 | 99.2 ± 2.7 | 95.9 ± 8.9 |
